Data reported in PubChem BioAssay (NCI).
Values joined by “and” are separate entries in the source; they are usually repeats but may differ in a detail not shown here. Identical values can stand only once. About 79,000 compounds went through this panel and 15% of them were active in at least one assay; those are over-represented in the sample as a whole. More than one record can exist for a structure, and the calls need not agree. Active and inactive are the calls of the source. Cut-off read from the data, not from the text of the source: active = growth inhibition above about 70%; inactive = the rest.

Key:
[1] = NCI Yeast Anticancer Drug Screen. Data for the mec2-1 strain (AID 157); details: S. cerevisiae mec2-1 strain, stronger effect = higher value
In short: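 Vehicle-treated cultures served as reference for growth inhibition of compound-exposed mec2-1 yeast.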

[2] = NCI Yeast Anticancer Drug Screen. Data for the rad14 strain (AID 159);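 note: 0% = growth of vehicle-treated control cultures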; details: S. cerevisiae rad14 strain growth inhibition, stronger effect = higher value
In short: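 Screen for anticancer potential: a yeast strain altered in DNA damage repair is grown with compound, and reduced growth is quantified against vehicle controls.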

[3] = NCI Yeast Anticancer Drug Screen. Data for the sgs1 mgt1 strain (AID 161);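 note: 0% = growth of cultures given vehicle only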; details: S. cerevisiae sgs1 mgt1 strain, stronger effect = higher value
In short: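 Read-out: growth inhibition vs vehicle controls. Cells: mutant yeast strain deficient in DNA damage repair.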

[4] = NCI Yeast Anticancer Drug Screen. Data for the CLN2oe strain (AID 163);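 note: 0% = growth of vehicle-only control cultures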; details: S. cerevisiae CLN2oe strain, stronger effect = higher value
In short: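 Inhibition relative to vehicle-treated yeast is reported. Cells: strain with genetic alteration in cell-cycle control, grown with compound.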

[5] = NCI Yeast Anticancer Drug Screen. Data for the cln2 rad14 strain (AID 165);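 note: 0% = growth equal to vehicle treated cultures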; details: S. cerevisiae cln2 rad14 strain, stronger effect = higher value
In short: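 Each compound was tested on cln2 rad14 yeast. Inhibition of growth was calculated against vehicle-exposed controls.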

[6] = NCI Yeast Anticancer Drug Screen. Data for the bub3 strain (AID 167); details: S. cerevisiae bub3 mutant strain, stronger effect = higher value
In short: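 Screening used yeast with an engineered genetic alteration affecting cell cycle control. Compound-exposed cultures were compared with vehicle cultures, and reduced growth was taken as inhibition.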

[7] = NCI Yeast Anticancer Drug Screen. Data for the wt2 strain (AID 169);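 note: 0% = growth of vehicle-treated yeast cultures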; details: S. cerevisiae wt2 strain growth inhibition, stronger effect = higher value
In short: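 Inhibition of yeast growth was determined after compound treatment, normalised to controls receiving only vehicle.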

[8] = NCI Yeast Anticancer Drug Screen. Data for the mlh1 strain (AID 171);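 note: 0% = growth of vehicle-treated control cultures of the same strain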; details: S. cerevisiae mlh1 strain growth inhibition, stronger effect = higher value
In short: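 Vehicle-normalised growth inhibition of a repair- or checkpoint-altered yeast strain following compound treatment.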

[9] = NCI Yeast Anticancer Drug Screen. Data for the sgs1 strain (AID 173);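 note: 0% = growth of vehicle-only control cultures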; details: S. cerevisiae sgs1 mutant, stronger effect = higher value
In short: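 Screen format: yeast with repair or checkpoint alterations, compound exposure, growth read relative to vehicle.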

[10] = NCI Yeast Anticancer Drug Screen. Data for the mlh1 rad18 strain (AID 175); details: S. cerevisiae mlh1 rad18 strain growth inhibition, stronger effect = higher value
In short: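 Vehicle-treated cultures served as the reference for growth inhibition in a yeast strain carrying DNA damage repair alterations exposed to each compound.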

[11] = NCI Yeast Anticancer Drug Screen. Data for the rad18 strain (AID 177); details: S. cerevisiae rad18 mutant growth inhibition, stronger effect = higher value
In short: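 Test articles were incubated with altered yeast defective in DNA damage repair. Results are given as inhibition of growth versus vehicle.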

[12] = NCI Yeast Anticancer Drug Screen. Data for the rad52 strain (AID 147);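 note: 0% = growth of vehicle-treated control cultures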; details: S. cerevisiae rad52 mutant growth inhibition, stronger effect = higher value
In short: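 Vehicle-treated cultures served as the reference for growth inhibition of compound-exposed yeast bearing a DNA repair mutation.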

[13] = NCI Yeast Anticancer Drug Screen. Data for the wt1 strain (AID 149);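 note: 0% = growth of vehicle-treated wt1 cultures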; details: S. cerevisiae wt1 strain (SPY 50644) growth inhibition, stronger effect = higher value
In short: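 Using yeast strain wt1, compound-induced growth inhibition was determined against vehicle-treated cultures.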

[14] = NCI Yeast Anticancer Drug Screen. Data for the rad50EPP+ strain (AID 151);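 note: 0% = growth of vehicle-treated control cultures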; details: S. cerevisiae rad50 mutant strain, stronger effect = higher value
In short: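 In this screen, rad50EPP+ yeast were exposed to compounds. Growth inhibition was scored against vehicle-treated controls.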

[15] = NCI Yeast Anticancer Drug Screen. Data for the mgt1 strain (AID 153); details: S. cerevisiae mgt1 mutant growth inhibition, stronger effect = higher value
In short: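 mgt1 strain exposed; growth vs vehicle control recorded as inhibition.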

[16] = NCI Yeast Anticancer Drug Screen. Data for the rad50 strain (AID 155);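 note: 0% = growth of vehicle-only cultures of the same strain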; details: S. cerevisiae rad50 strain growth inhibition, stronger effect = higher value
In short: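 Relative growth inhibition (compound vs vehicle) was measured in yeast with a defined repair-gene alteration.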

[17] = at 5.0 µM (retest, dose inferred, filed as 0.5)
[18] = at 50.0 µM (retest, dose inferred, filed as 5.0)

Measured: growth inhibition

Cc1c2ccnc(C(=O)NCCN(C)C)c2cc2c3cc(O)ccc3n(C)c12
inactive: [1]; [17] -7% | [1]; at 11.0 µM 14% | [1]; at 33.0 µM 26% | [1]; [18] 7% | [1]; at 50.0 µM 23.8% | [1]; at 100.0 µM 39% | [2]; at 1.2 µM 1% | [2]; at 3.7 µM 3% | [2]; at 11.0 µM 9% | [2]; at 33.0 µM 21% | [2]; at 100.0 µM 37% | [3]; [17] -4% | [3]; [18] 8% | [3]; at 50.0 µM 13.3% | [4]; at 1.2 µM 0% | [4]; at 3.7 µM 1% | [4]; at 11.0 µM 0% | [4]; at 33.0 µM 9% | [4]; at 100.0 µM 19% | [5]; [17] 4% | [5]; [18] 33% | [5]; at 50.0 µM 44.5% | [6]; at 1.2 µM 1% | [6]; at 3.7 µM 1% | [6]; [17] 40% | [6]; at 11.0 µM 4% | [6]; at 33.0 µM 14% | [6]; [18] 42% | [6]; at 50.0 µM 8.05% | [6]; at 100.0 µM 23% | [7]; at 1.2 µM 1% | [7]; at 3.7 µM 2% | [7]; at 11.0 µM 7% | [7]; at 33.0 µM 20% | [7]; at 100.0 µM 30% | [8]; at 1.2 µM 4% | [8]; at 3.7 µM 4% | [8]; at 11.0 µM 10% | [8]; at 33.0 µM 21% | [8]; at 100.0 µM 32% | [9]; at 1.2 µM -2% | [9]; at 3.7 µM 2% | [9]; at 11.0 µM 4% | [9]; at 33.0 µM 17% | [9]; at 100.0 µM 32% | [10]; [17] 0% | [10]; [18] -1% | [10]; at 50.0 µM 46.4% | [11]; at 1.2 µM -5% | [11]; at 3.7 µM -4% | [11]; at 11.0 µM -1% | [11]; at 33.0 µM 3% | [11]; at 100.0 µM 15%

COc1ccc(C(=O)C(CN(C)C)CN(C)C)cc1
active: [15]; at 100.0 µM 77% | [1]; at 50.0 µM 74.2% and 75.8% | [6]; at 100.0 µM 74% | [7]; at 100.0 µM 79% | [8]; at 100.0 µM 74% | [9]; at 100.0 µM 78%
92% (active) and 27% (inactive): [10]; [18]
inactive: [12]; at 1.2 µM -14% | [12]; at 3.7 µM 30% | [12]; at 11.0 µM 30% | [12]; at 33.0 µM 29% | [12]; at 100.0 µM 48% | [13]; at 1.2 µM -5% | [13]; at 3.7 µM -1% | [13]; at 11.0 µM -4% | [13]; at 33.0 µM 3% | [13]; at 100.0 µM 40% | [14]; at 1.2 µM 10% | [14]; at 3.7 µM 19% | [14]; at 11.0 µM 9% | [14]; at 33.0 µM 13% | [14]; at 100.0 µM 17% | [15]; at 1.2 µM -26% | [15]; at 3.7 µM -12% | [15]; at 11.0 µM -8% | [15]; at 33.0 µM 11% | [16]; at 1.2 µM 7% | [16]; at 3.7 µM -1% | [16]; [17] 26% and 8% | [16]; at 11.0 µM -2% | [16]; at 33.0 µM 11% | [16]; [18] 52% and 35% | [16]; at 50.0 µM 35.8% and 45.3% | [16]; at 100.0 µM 51% | [1]; at 1.2 µM -20% | [1]; at 3.7 µM -9% | [1]; [17] 14% and 1% | [1]; at 11.0 µM -4% | [1]; at 33.0 µM 9% | [1]; [18] 63% and 41% | [1]; at 100.0 µM 68% | [2]; at 1.2 µM -13% | [2]; at 3.7 µM -8% | [2]; at 11.0 µM -2% | [2]; at 33.0 µM 19% | [2]; at 100.0 µM 24% | [3]; [17] 34% and 14% | [3]; [18] 59% and 35% | [3]; at 50.0 µM 32.8% and 61.8% | [4]; at 1.2 µM 15% | [4]; at 3.7 µM 12% | [4]; at 11.0 µM 6% | [4]; at 33.0 µM 33% | [4]; at 100.0 µM 46% | [5]; [17] 11% and 20% | [5]; [18] 31% and 36% | [5]; at 50.0 µM 21.6% and 30.7% | [6]; at 1.2 µM -18% | [6]; at 3.7 µM -5% | [6]; [17] 21% and 19% | [6]; at 11.0 µM -2% | [6]; at 33.0 µM 11% | [6]; [18] 51% and 33% | [7]; at 1.2 µM 12% | [7]; at 3.7 µM 1% | [7]; at 11.0 µM 4% | [7]; at 33.0 µM 36% | [8]; at 1.2 µM -32% | [8]; at 3.7 µM -15% | [8]; at 11.0 µM -13% | [8]; at 33.0 µM 4% | [9]; at 1.2 µM -7% | [9]; at 3.7 µM 29% | [9]; at 11.0 µM 26% | [9]; at 33.0 µM 32% | [10]; [17] 57% and 12% | [10]; at 50.0 µM 8.1% and 64.3% | [11]; at 1.2 µM -3% | [11]; at 3.7 µM -8% | [11]; at 11.0 µM -23% | [11]; at 33.0 µM -3% | [11]; at 100.0 µM 66%
0.15% (inactive) and 75.1% (active): [6]; at 50.0 µM

N#CC1=C(N)N(/N=C/c2ccccc2)C(c2ccccc2)C1(C#N)C#N (centres undefined)
active: [12]; at 11.0 µM 78% | [12]; at 33.0 µM 90% | [12]; at 100.0 µM 84% | [15]; at 11.0 µM 84% | [15]; at 33.0 µM 96% | [15]; at 100.0 µM 95% | [16]; at 33.0 µM 90% | [16]; [18] 83% | [16]; at 100.0 µM 87% | [1]; at 11.0 µM 72% | [1]; at 33.0 µM 91% | [1]; [18] 87% | [1]; at 100.0 µM 87% | [2]; at 33.0 µM 89% | [2]; at 100.0 µM 90% | [3]; [18] 76% | [3]; at 50.0 µM 76.6% | [4]; at 33.0 µM 88% | [4]; at 100.0 µM 93% | [6]; at 11.0 µM 77% | [6]; at 33.0 µM 93% | [6]; [18] 88% | [6]; at 100.0 µM 95% | [7]; at 11.0 µM 94% | [7]; at 33.0 µM 86% | [7]; at 100.0 µM 87% | [8]; at 11.0 µM 79% | [8]; at 33.0 µM 95% | [8]; at 100.0 µM 93% | [9]; at 11.0 µM 80% | [9]; at 33.0 µM 93% | [9]; at 100.0 µM 95% | [10]; [18] 89% | [11]; at 11.0 µM 81% | [11]; at 33.0 µM 89% | [11]; at 100.0 µM 89%
inactive: [12]; at 1.2 µM 15% | [12]; at 3.7 µM 41% | [13]; at 1.2 µM 12% | [13]; at 3.7 µM 12% | [13]; at 11.0 µM 10% | [13]; at 33.0 µM 55% | [13]; at 100.0 µM 58% | [14]; at 1.2 µM 20% | [14]; at 3.7 µM 14% | [14]; at 11.0 µM 8% | [14]; at 33.0 µM 23% | [14]; at 100.0 µM 5% | [15]; at 1.2 µM 8% | [15]; at 3.7 µM 33% | [16]; at 1.2 µM 5% | [16]; at 3.7 µM 17% | [16]; [17] 16% | [16]; at 11.0 µM 66% | [16]; at 50.0 µM 39.9% | [1]; at 1.2 µM 9% | [1]; at 3.7 µM 31% | [1]; [17] 4% | [1]; at 50.0 µM 58.5% | [2]; at 1.2 µM 4% | [2]; at 3.7 µM 19% | [2]; at 11.0 µM 45% | [3]; [17] 5% | [4]; at 1.2 µM 25% | [4]; at 3.7 µM 40% | [4]; at 11.0 µM 64% | [5]; [17] -4% | [5]; [18] 46% | [5]; at 50.0 µM 45.7% | [6]; at 1.2 µM 9% | [6]; at 3.7 µM 21% | [6]; [17] 13% | [6]; at 50.0 µM 65.7% | [7]; at 1.2 µM -9% | [7]; at 3.7 µM 51% | [8]; at 1.2 µM 13% | [8]; at 3.7 µM 27% | [9]; at 1.2 µM 15% | [9]; at 3.7 µM 41% | [10]; [17] 14% | [10]; at 50.0 µM 63.5% | [11]; at 1.2 µM 3% | [11]; at 3.7 µM 22%
